Experimental findings from PMC4552634, “A New Set of Chemical Starting Points with Plasmodium falciparum Transmission-Blocking Potential for Antimalarial Drug Discovery” (PLoS ONE, 2015) are described below.

The whole screen tested about 13,000 compounds, of which about 3,200 (25%) showed an effect of 50% or more. The list shows a part of the results.

This test concerns P. falciparum stage V gametocytes. Also noted: BacTiter-Glo ATP luminescence viability of purified stage V gametocytes in 384-well plates, per cent inhibition versus DMSO. The following applies: 48 h, 5 µM; inhibitor.
Broadly, the % Inhibition is the relative decrease from the control value, in per cent. As for `CC(C)CCn1c(Sc2ccc(C#N)c([N+](=O)[O-])c2)nnc1-c1cccc(Cl)c1` [TCMDC-135591], the “% Inhibition” value was 23.85%.
In the case of `NCC1CCCN1Cc1ccc(-c2cccc(-c3nc4ccc(F)cc4[nH]3)c2)cc1` (centres unmarked) [TCMDC-132998], the “% Inhibition” value turned out to be 102.5%.
On to `NS(=O)(=O)c1cccc(Nc2nc(N[C@@H]3CCNC3)nc3cc[nH]c(=O)c23)c1` [TCMDC-135057], for which the “% Inhibition” value is listed as -11.44%.
For `CC1(C)N=C(N)N=C(N)N1OCCCc1cc(Cl)c(Cl)cc1Cl` [TCMDC-131696], the “% Inhibition” value came out at 1.916%.
The same measure for `Cc1cccc2nc(-c3ccc(-c4ccc(NC(=O)Nc5ccc(Cl)cc5)cc4)s3)[nH]c12` [TCMDC-133176]: -22.37%; for `CN(C)CCNC(=O)c1csc(Nc2ccc(Cl)c(Cl)c2)n1` [TCMDC-123722]: -60.24%; for `Cc1ccc(NC(=O)Nc2ccc(Cl)cc2)cc1-c1ccc(C(=O)Nc2ccncc2)cc1` [TCMDC-133702]: -59.17%.
Take `O=C(c1csc(-c2cccnc2)n1)N1CCc2cc3nccc(N4CCN5CCC[C@H]5C4)c3cc21` [TCMDC-140044]: the “% Inhibition” value is listed as 44.75%.
As for `COc1cccc(CCc2cccc(CNC(C)=O)c2)c1` [TCMDC-139277], the figure is -0.06569%; as for `COc1ccc2nccc([C@@H](O)CN3CCC(NC(=O)c4ccc5nc(-n6cccc6)sc5c4)CC3)c2c1` [TCMDC-141027], -24.62%.
With `COc1ccc(Cc2c(Cl)nc3nc(N)nc(N)c3c2C)cc1` [TCMDC-138055], the “% Inhibition” value is on record as 17.08%.
In the case of `CC1CN(S(=O)(=O)c2ccc(NC(=O)c3cc(-c4ccccc4O)n[nH]3)cc2)CC(C)O1` (stereo not drawn) [TCMDC-125195], the “% Inhibition” value came to 7.357%.
As to `CCN1CCC(NCc2ccc(-c3ccc(Cl)cc3)cc2)CC1` [TCMDC-141354], the “% Inhibition” value is reported as 41.97%.
The same measure for `Oc1ccc(CCNCCCCNCCc2ccc(Cl)cc2)cc1O` [TCMDC-131265]: 107%; for `Cc1ccc(Oc2ccc(CNc3nc(Nc4cccc(F)c4)nc(Nc4cccc(F)c4)n3)cc2)cc1` [TCMDC-135138]: 50.43%.
The same measure for `Cc1cccc2[nH]c(-c3cccc(-c4cccc(NC(=O)Nc5ccsc5)c4)c3)nc12` [TCMDC-133213]: -5.013%; for `CN(CC(=O)Nc1cc(C(F)(F)F)ccc1-n1cncn1)Cc1ccc2ccccc2c1` [TCMDC-125257]: -1.841%; for `CCOC(=O)C1=C(C)NC2=C(C(=O)CC(C)(C)C2)C1c1ccc(Br)cc1` (stereo not drawn) [TCMDC-124142]: 9.854%.
As to `C[C@@H]1CN(C(c2cccc(O)c2)c2cccc(C(=O)N(C)c3cccc(F)c3)c2)[C@@H](C)CN1C(c1cccc(O)c1)c1cccc(C(=O)N(C)c2cccc(F)c2)c1` (stereo partly drawn) [TCMDC-137248], the “% Inhibition” value was -16.24%.
On to `CCC[C@@H]([C@@H](CC1CCCCC1)C(=O)N[C@H](C(=O)Nc1ccccn1)[C@H](C)CC)N(O)C=O` [TCMDC-138122], for which the “% Inhibition” value worked out at -1.104%.
As for `COc1ccc2ncc(C#N)c(CCN3CCC(NCc4ccc5c(c4)OCCO5)CC3)c2c1` [TCMDC-135664], the “% Inhibition” value is reported as 6.84%.
In the case of `Cc1cc(C)c2[nH]cc(C(=O)O)c(=O)c2c1` [TCMDC-123953], the “% Inhibition” value was 3.462%.
In the case of `CC1(C)CCC(=Cc2ccc(Cl)cc2)CC1(O)Cn1ccnc1` (stereo not drawn) [TCMDC-125222], the “% Inhibition” value amounted to 20.04%.
Regarding `COc1ccc(NC(=O)[C@H](Cc2ccccc2)Nc2cc(C)nc(NCCOc3ccccc3)n2)cc1` [TCMDC-134757], the “% Inhibition” value came out at 13.17%.
Consider `Cc1cc2ccccc2n1CC(=O)N1CC(C(=O)N2CCCCC2)Oc2ccccc21` (stereo not drawn) [TCMDC-125253], for which the “% Inhibition” value was determined as 84.5%.
Take `CN(C)CCOc1ccc(-c2cc(-c3ccnc(N)n3)c(-c3ccc(Cl)c(O)c3)o2)cc1` [TCMDC-141338]: the “% Inhibition” value came to -4.532%.
Regarding `COc1ccc(/C=C/C(=O)NCCCCCN2CCC(c3c[nH]c4ccccc34)CC2)cc1O` [TCMDC-139754], the “% Inhibition” value came out at -52.52%.
As to `O=C(Nc1ccc(-c2ccccc2)cc1)Nc1cccc(Cn2ncc(N3CCNCC3)c(Cl)c2=O)c1` [TCMDC-141920], the “% Inhibition” value stood at -37.77%.
As to `Cc1cc2c(cc1C(F)(F)F)N(C(=O)Nc1cc(C(=O)NCCN(C)C)cc(C(F)(F)F)c1)CC2` [TCMDC-139884], the “% Inhibition” value amounted to 20.84%.
As for `O=C(Nc1cccnc1)c1ccc(-c2cc3ccncc3cc2OC2CCNCC2)s1` [TCMDC-134228], the “% Inhibition” value was 62.63%.
As to `O=C(NCCOc1ccccc1)[C@H](Cc1ccccc1)Nc1ccnc(NCC2CCCCC2)n1` [TCMDC-134710], the “% Inhibition” value was 2.198%.
For `Cc1cccc(Nc2nccc(NCC(O)c3cccc(C(F)(F)F)c3)n2)c1` (centres unmarked) [TCMDC-136582], the “% Inhibition” value is 10%.
As to `O=C(Nc1ccc(-c2nc3ccccc3[nH]2)cc1)c1cccc([N+](=O)[O-])c1` [TCMDC-123637], the “% Inhibition” value is reported as -11.52%.
Consider `Cc1ccc(CN2CCCN(Cc3ccc(C(=O)Nc4ccc(Cl)cc4)cc3)CC2)s1` [TCMDC-136414], for which the “% Inhibition” value came out at 86.68%.
On to `Cc1occc1C(=O)Nc1nc(-c2ccccn2)nc2ccsc12` [TCMDC-135244], for which the “% Inhibition” value worked out at 130.5%.
For `COC(=O)c1ccc(CCCNCC(O)c2cccc(C(F)(F)F)c2)cc1` (centres unmarked) [TCMDC-131462], the “% Inhibition” value was 1.956%.
With `C=Cc1cc(NC(=O)N2CCc3cc(OC)c(C(F)(F)F)cc32)cc(-c2cccnc2)c1` [TCMDC-139030], the “% Inhibition” value is on record as -6.517%.
Regarding `O=C(NC1CCCCC1)N(Cc1cccc(-c2cccc(CNC3CCCC3)c2)c1)C1CCN(Cc2ccccc2)CC1` [TCMDC-140630], the “% Inhibition” value is reported as 102.1%.
As for `COc1ccc(CN2CCC(CNCCc3ccccc3Cl)CC2)cc1` [TCMDC-141343], the figure is 21.62%.
In the case of `COc1ccc(CNC2CCN(C)CC2)cc1-c1cccc(S(=O)(=O)NCc2ccccc2)c1` [TCMDC-132267], the “% Inhibition” value was 106.3%.
On to `O=C(NCc1cccc2ccccc12)c1ccc(CNC2CCN(Cc3ccccc3)CC2)cc1` [TCMDC-140789], for which the “% Inhibition” value was -3.964%.
Turning to `c1ccc(CN2CCN(CCCCNc3c4ccccc4nc4ccccc34)CC2)cc1` [TCMDC-138009], the “% Inhibition” value came out at 101.2%.
As for `N[C@@H](COc1cccc2c(-c3ccncc3)c(-c3cccc(NC(=O)Nc4ccccc4)c3)nn12)c1ccccc1` [TCMDC-135512], the figure is 8.625%; as for `Cn1cncc1C(=O)Nc1cccc(-c2ccc(-c3nc4ccccc4[nH]3)cc2)c1` [TCMDC-137060], 87.09%; as for `CN1CCN(Cc2ccc(-c3cc4nccc(Nc5ccc(Oc6ccccc6)cc5)c4cc3Cl)o2)CC1` [TCMDC-138463], 37.01%.
For `CCCC(=O)Nc1ccc(OCCCN(Cc2cccc(C(F)(F)F)c2)c2ccc(C#N)c(C(F)(F)F)c2)cc1` [TCMDC-135666], the “% Inhibition” value is on record as 6.029%.
`c1cncc(Oc2ccc(Nc3ccnc4cc(-c5cccc(CN6CCOCC6)c5)ccc34)cc2)c1` [TCMDC-138490]: the “% Inhibition” value is given as -4.813%.
As to `OC1CCC(Nc2ccc3ncc(-c4ccc5ccccc5c4)n3n2)CC1` (centres unmarked) [TCMDC-136691], the “% Inhibition” value amounted to 25.44%.
As for `FC(F)(F)c1ccc2[nH]c(-c3ccc(-c4ccc(CN5CCN(c6cnccn6)CC5)cc4)s3)nc2c1.O=C(O)C(F)(F)F` [TCMDC-132677], the figure is 4.163%; as for `N#Cc1ccc(-c2ccc(C(=O)NCCCCN3CCC(c4ccc5c(c4OCC(N)=O)CCCC5)CC3)cc2)cc1` [TCMDC-138803], 73.12%; as for `O=C(NCC(CCCN1CCC(c2c[nH]c3ccccc23)CC1)c1ccccc1)Nc1ccc(Cl)c(Cl)c1` (centres unmarked) [TCMDC-139507], -18.56%.
`Cc1nc2ccc3ccc(CNc4ccc(C(=O)N[C@@H](CCC(=O)O)C(=O)N[C@@H](Cc5cccs5)C(=O)O)c(F)c4)cc3c2c(=O)[nH]1` [TCMDC-137819]: the “% Inhibition” value is listed as 7.673%.
As for `CC(=O)c1ccccc1OCCSc1nnc(Cc2cccs2)n1C1CCCCC1` [TCMDC-123554], the figure is -19.51%; as for `C/C=C1\CN2CC[C@H]1C[C@H]2[C@H](O)c1ccnc2ccc(O)cc12` [TCMDC-138272], 3.79%.
Consider `CN(C)CC1CCCN1Cc1ccccc1-c1cnn(C)c(=O)c1Oc1ccc(F)cc1` (centres unmarked) [TCMDC-135098], for which the “% Inhibition” value is 10.73%.
As for `CCc1cn2c3c(cc(C(=O)N[C@@H](Cc4ccccc4)[C@H](O)CNC4CCOCC4)cc13)N(CC(F)(F)F)S(=O)(=O)CC2` [TCMDC-135652], the “% Inhibition” value is given as 61.24%.
As for `COc1ccc(C2CC(c3ccccc3)=NN2C(=O)c2ccc(Br)o2)cc1` (stereo not drawn) [TCMDC-123705], the figure is -10.79%; as for `Cc1cc(NC2CCN(Cc3ccccc3)CC2)nc(NCCCCc2ccccc2)n1` [TCMDC-138304], 79.92%; as for `CCN1CCN(c2cc(C)c3cc(NC(=O)c4cccc(OC)c4)ccc3n2)CC1` [TCMDC-125573], 10.75%.
With `CC(C)c1cc2c(ccc3nc(N)nc(N)c32)[nH]1` [TCMDC-137847], the “% Inhibition” value is listed as 19.02%.
`CN1CCN(c2cccc(NC(=O)c3ccc(-c4ccc(C#N)cc4)cc3)c2)CC1` [TCMDC-138669]: the “% Inhibition” value is on record as -26.05%.
In the case of `Cc1cc(=O)[nH]c(-n2nc(C)cc2NC(=O)C(c2ccccc2)c2ccccc2)n1` [TCMDC-124945], the “% Inhibition” value is reported as 2.872%.
Consider `CCOc1cc(OCC)c2ccccc2c1CNCCCCCCNCc1c(OCC)cc(OCC)c2ccccc12` [TCMDC-137982], for which the “% Inhibition” value is recorded as 121.9%.
As for `COc1ccc2ncc(C#N)c(CCN3CCC(NCc4cnc5c(c4)OCCO5)CC3)c2n1` [TCMDC-135230], the figure is 35.06%; as for `CN1N=C2c3ccccc3CCC2C1c1ccc(C#N)cc1` (stereo not drawn) [TCMDC-123771], -59.69%; as for `COc1ccc(NC(=O)[C@H](CC(C)C)Nc2cc(C)nc(NCCc3ccccc3)n2)cc1` [TCMDC-134778], 31.74%.
The same measure for `CCN(CC)CCn1c(=N)n(CC(O)c2ccc(Cl)c(Cl)c2)c2ccccc21` (centres unmarked) [TCMDC-124062]: 86.67%; for `CCCCCCN1CCC(NCc2cccc([N+](=O)[O-])c2)CC1` [TCMDC-141205]: 32.34%.
